TIM10 inh: inhibits growth of TIM10 yeast strain; inhibition, % at 10 µM; 330,000 compounds, 1.4% hits; AID 463195; S. cerevisiae TIM10 strain growth, BacTiter-Glo luminescence, 24 h;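 active = inhibition of 40% or more at the single tested concentration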;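 also: wild-type TIM10 isogenic control strain grown at permissive 25 °C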
tim10-1 inh: growth inhibitors of tim10-1 mutant yeast; AID 463190; 330,000 compounds, 2.2% hits; inhibition, % at 20 µM; S. cerevisiae tim10-1 ts strain growth, BacTiter-Glo, 24 h;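 active = inhibition of at least 40%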;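 also: mutant grown at 25 °C; 0% = DMSO wells with yeast and 100% = wells holding no yeast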
NALP3 yeast inh: NALP3 inhibition in yeast; Yeast reconstituted NLRP3/ASC/caspase-1, beta-gal luminescence, 24 h; inhibition, % at 10 µM; 330,000 compounds, 0.39% hits;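 active = inhibition of 50% or more; inactive = inhibition below 50%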;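 also: plate controls were induced DMSO wells for no effect and uninduced yeast grown without galactose for full effect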
tim23-1 inh: growth inhibitors of tim23-1 mutant yeast; inhibition, % at 20 µM; 330,000 compounds, 1.3% hits; S. cerevisiae tim23-1 growth, BacTiter-Glo luminescence, 24 h;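 active = growth inhibition of the mutant yeast at or above 50%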;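 also: temperature-sensitive mutant grown at 25 °C; plate controls were DMSO-treated mutant yeast for no effect and medium wells lacking yeast for full effect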
PfHsp90 yeast 2: inhibits growth of yeast expressing Plasmodium falciparum Hsp90; inhibition, % at 9.4 µM; S. cerevisiae expressing PfHsp90, BacTiter-Glo ATP, 48 h; yeast lacking PDR1 and PDR3 efflux regulators; 310,000 compounds, 0.32% hits;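 active = every replicate shows inhibition above about 80%, whatever the replicate mean, limit read from the data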;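 also: 0% = DMSO neutral controls and 100% = 20 µM radicicol positive controls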
tim10 confirm: confirmation of TIM10 yeast growth inhibitors | shares compounds with TIM10 inh | S. cerevisiae tim10 strain growth, BacTiter-Glo luminescence, 24 h | inhibition, % at 10 µM | 4,600 compounds, 63% hits;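 active = inhibition of yeast growth at or above a set limit in either of two replicates at 10 µM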;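 also: this counterscreen used the strain with wild-type TIM10; 0% = yeast with DMSO and 100% = medium wells lacking yeast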
Active calls of the source: *; / = no result shown. Shown are actives, neighbours in structure and some others; about 3.7% of the full set was active somewhere.

SMILES | TIM10 inh | tim10-1 inh | NALP3 yeast inh | tim23-1 inh | PfHsp90 yeast 2 | tim10 confirm
CC(C)CC(=O)Nc1c2c(nn1-c1ccc(F)cc1)CS(=O)(=O)C2 | 5 | -13 | 6 | 17 | -22 | /
C[C@H](NC(=O)c1ccccc1Cl)C(=O)OCc1cn2cc(Cl)ccc2n1 | -36 | -38 | 3 | -53 | -27 | /
N/C(=N\OC(=O)c1ccc2c(c1)OCO2)c1ccc(Cl)cc1 | 48* | 33 | 46 | 47 | 16 | 46*
CC(C)C(c1nnnn1C1CCCCC1)N1CCc2ccccc21 (stereo not drawn) | 46* | 29 | -39 | -7 | 17 | 31*
CCS(=O)(=O)c1nc(S(=O)(=O)c2ccc(C)cc2)c(NCCN2CCOCC2)s1 | 97* | -2 | 8 | -15 | -16 | 10
COc1ccc(-c2nn(-c3ccccc3)cc2/C=N/NC(=S)NC(C)C)cc1OC | 48* | 36 | 4 | 43 | -156 | 49*
Cc1ccc(/C=N/n2c(COc3ccccc3)n[nH]c2=S)s1 | 48* | 39 | 30 | 39 | -18 | 44*
CC(C)CC(=O)NC(=S)Nc1nc(-c2cccc3ccccc23)cs1 | 47* | 36 | 19 | 15 | -4 | -19
CCOC(=O)c1c(NC(=O)C2C3CCC(O3)C2C(=O)O)sc(C)c1-c1ccc(C)cc1 (stereo not drawn) | 10 | 17 | 0 | 12 | 14 | /
CN(Cc1cc([N+](=O)[O-])ccc1Cl)C(=O)C[n+]1ccccc1 | -6 | 27 | 12 | 5 | 2 | /
Cc1nc2ccc(NC(=O)c3ccccc3)cc2s1 | 44* | -5 | 41 | 30 | 12 | 7
O=C(Nc1ccc2c(c1)OCO2)c1cccs1 | 47* | 37 | 31 | 39 | 21 | 37*
COc1ccc(C(=O)c2ccc(OC)c3cccc(O)c23)cc1OC | 44* | 31 | 24 | 36 | -24 | 27
Cc1cc(C)c2nc(NC(=O)c3cc(C)on3)sc2c1 | 9 | -2 | 8 | -3 | -38 | /
COc1cc2c(C#Cc3cccnc3)c(-c3ccsc3)oc(=O)c2cc1OC | 2 | 1 | 11 | -10 | -6 | /
CC1(c2ccccc2Br)NC(=O)N(CC(=O)N2CCc3ccccc3C2)C1=O (stereo not drawn) | 5 | 0 | 20 | 1 | -48 | /
COc1ccc(N2CCN(C(=O)c3cc(-c4cc(OC)ccc4OC)nc4ccccc34)CC2)cc1 | 14 | 32 | 4 | 21 | -17 | /
Cc1ccc2nc(-c3sc4nc(C)ccc4c3N)[nH]c2c1 | 63* | 19 | 22 | 35 | -10 | 48*
COc1ccc(C2C(C(=O)N3CCC(C(N)=O)CC3)CC(=O)N2c2ccc(OC)cc2)cc1 (stereo not drawn) | 0 | 10 | 10 | 11 | 6 | /
CCc1ccc2c(c1)/C(=N/N(C)C(=S)NC)C(=O)N2 | 30 | 31 | 11 | 17 | -46 | /
COc1cccc(-c2cc(C(=O)N3CCN(C(c4ccccc4)c4ccccc4)CC3)no2)c1 | 57* | 40 | 18 | 30 | -20 | 44*
COC(=O)c1cnn(-c2ccccc2)c1-n1cccc1C=O | 7 | 14 | 8 | 18 | 3 | /
COc1cc(/C=C/C(=O)N2CCCN(C(=O)/C=C/c3cc(OC)c(OC)c(OC)c3)CC2)cc(OC)c1OC | 2 | 20 | 6 | 16 | -20 | /
CCc1nnc(NC(=O)COc2ccccc2[N+](=O)[O-])s1 | 40* | 7 | 13 | 13 | -4 | -3
CC(C)(C)c1cc(CCC(=O)NNC(=O)c2ccncc2)cc(C(C)(C)C)c1O | -11 | -12 | 16 | 8 | / | /
COC(=O)C1=C(C)OC(N)=C(C#N)C1c1cccnc1 (stereo not drawn) | 14 | 8 | 23 | 20 | 18 | /
O=C(Nc1cccc(Oc2ccc3c(c2)C(=O)NC3=O)c1)c1ccco1 | -6 | 5 | -4 | -18 | 18 | /
C=CCNC(=S)Nc1cccc([N+](=O)[O-])c1 | 2 | 18 | 19 | 9 | 5 | /

Assay outcomes (PubChem BioAssay)
